Assay results reported in PubChem BioAssay AID2535 (National Center for Advancing Translational Sciences (NCATS), 2010).
Active and inactive are the calls of the source. The call rests on the fitted dose curve; in most records, active means well fitted curve in the direction sought with a large enough effect; inconclusive means small, poorly fitted or top-dose-only effect, or effect the other way, or another doubt; inactive means no such curve, though single readings can be large or run the other way.

Each compound was assayed against Pyruvate kinase PKLR (Homo sapiens) (UniProt P30613) (assay: Secondary Concentration-Response Assay for Activators of Human Liver Pyruvate Kinase: for Probe SAR). Conditions: purified hPK-L, ATP production, Kinase-Glo luminescence; series mostly up to 58.3 µM.
Method in brief: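 Luciferase-coupled luminescence (Kinase-Glo) reports ATP made by 0.1 nM hPK-L from 0.5 mM PEP (at Km) and 0.1 mM ADP (about 10-fold below Km); pH 7.2 imidazole buffer, 1 h room temperature, in concentration-response format.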

Sequence of Pyruvate kinase PKLR (Homo sapiens) (P30613 whole entry, looked up): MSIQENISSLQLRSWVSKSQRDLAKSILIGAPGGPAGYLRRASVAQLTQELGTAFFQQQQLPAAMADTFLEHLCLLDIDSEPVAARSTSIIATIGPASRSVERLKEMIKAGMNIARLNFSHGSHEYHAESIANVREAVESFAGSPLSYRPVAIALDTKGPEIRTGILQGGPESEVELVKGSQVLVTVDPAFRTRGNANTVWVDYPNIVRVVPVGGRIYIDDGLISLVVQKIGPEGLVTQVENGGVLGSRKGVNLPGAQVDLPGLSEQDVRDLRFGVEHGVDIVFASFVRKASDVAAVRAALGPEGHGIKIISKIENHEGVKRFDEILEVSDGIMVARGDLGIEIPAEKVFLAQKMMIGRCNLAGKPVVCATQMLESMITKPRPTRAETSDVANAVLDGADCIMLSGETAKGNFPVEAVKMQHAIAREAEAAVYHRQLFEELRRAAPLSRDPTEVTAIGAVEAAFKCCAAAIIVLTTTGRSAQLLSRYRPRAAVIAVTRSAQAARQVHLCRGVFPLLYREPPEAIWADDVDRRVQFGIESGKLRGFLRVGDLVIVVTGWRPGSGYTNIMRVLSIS

outcome, inactive:
O=C1CCc2cc(S(=O)(=O)Nc3ccc(F)c(Cl)c3)ccc2N1
CNc1cccc(S(=O)(=O)N2CCCN(S(=O)(=O)c3ccc4c(c3)OCCO4)CC2)c1
COc1ccc(NS(=O)(=O)c2ccc3c(c2)CCC(=O)N3)cc1
O=C1c2ccccc2C(=O)N1c1ccccn1
COc1cccc(Cn2ncc3c4sc(S(C)=O)cc4n(C)c3c2=O)c1 (configuration not stated)
Cc1ccc(-c2nc3ccccn3c2Nc2ccc(F)cc2)o1
O=C1CCc2cc(S(=O)(=O)Nc3ccc(F)cc3)ccc2N1
O=S1(=O)N=C(Oc2ccccc2Cl)c2ccccc21
O=C1c2ccccc2C(=O)N1c1ccc2ccccc2n1
COc1cccc(OC2=NS(=O)(=O)c3ccccc32)c1
Cc1ccn2c(NCc3ccco3)c(-c3ccccc3)nc2c1
COc1ccc(Nc2c(-c3ccc(C)o3)nc3ccccn23)cc1
O=S(=O)(c1ccc2c(c1)OCCO2)N1CCN(S(=O)(=O)c2c(F)cccc2F)CC1
O=C1CCc2cc(Cl)c(S(=O)(=O)Nc3ccc(Cl)c(Cl)c3)cc2N1
Cc1ccc2nc(-c3ccc(C)o3)c(NC3CCCC3)n2c1
COc1ccc(-c2nc3ccccn3c2Nc2ccccc2C)cc1
Cc1ccc(Nc2c(-c3ccc(C)s3)nc3cccc(C)n23)cc1
Cc1c(Cl)cccc1NS(=O)(=O)c1cc2c(cc1F)NC(=O)CC2
Cc1ccc(OC2=NS(=O)(=O)c3ccccc32)cc1
CC(=O)N1CCc2cc(S(=O)(=O)Nc3ccc(C)c(C)c3)ccc21
Cc1ccc(NS(=O)(=O)c2cccc(C(=O)O)c2)cc1C
O=C1CCc2cc(S(=O)(=O)Nc3ccccc3-c3ccccc3)ccc2N1
Cc1ccc(Nc2c(-c3ccsc3)nc3cccc(C)n23)cc1
Cc1ccc(NS(=O)(=O)c2ccc3c(c2)CCC(=O)N3)cc1Cl
Cc1ccc2nc(-c3ccc(C)o3)c(Nc3ccc(Cl)cc3)n2c1
O=C1c2ccccc2C(=O)N1C1CCCCC1
Cc1ccc(NS(=O)(=O)c2cc3c(cc2-c2cn[nH]c2)NC(=O)CO3)cc1C
O=C1CCc2cc(S(=O)(=O)Nc3ccc(Cl)c(Cl)c3)ccc2N1
O=C1c2ccccc2C(=O)N1c1ncccc1O
Cc1ccc(NS(=O)(=O)c2cc3c(cc2Cl)CCC(=O)N3)cc1Cl
O=C1CCc2cc(S(=O)(=O)Nc3cccc(F)c3)ccc2N1
O=C1c2ccccc2C(=O)N1c1cccc(=O)[nH]1
